Only some compounds are listed: those with a hit (about 17% of all), similar ones and a draw of the others.
DT40 TDP1 no CPT = qHTS for Inhibitors of human tyrosyl-DNA phosphodiesterase 1 (TDP1): qHTS in cells in absence of CPT; DT40 Tdp1-/- hTDP1 cells, no CPT, ATP luminescence, 48 h; Potency, µM (top dose mostly 46.2 µM), inactives show at the highest dose activity change, negative = growth inhibition, usual class: inhibitors; 420,000 compounds, 15% hits; further: on the % scale 0 is the no-effect control and ±100 the full control effect; nearly all actives have a fitted effect of over 55% in size
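Cells were dispensed at 400 per well, compounds added by pin tool, plates incubated ≥48 hr at 37 °C, then CellTiter-Glo added for 30 min at room temperature before luminescence reading. Line: DT40 Tdp1-/- complemented with hTDP1; camptothecin omitted.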
HT1080 IDH1KD tx = toxicity to HT-1080 IDH1 knockdown cells (counter line); Potency, µM (titrated, usually from 46.1 µM), for the others: at the highest dose activity, negative = toxicity, most hits filed as cytotoxic; 360,000 compounds, 2% hits; HT-1080 IDH1 knockdown viability, ATP luminescence, 48 h; AID 686971;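 further: 0% = DMSO wells and -100% = cell-free medium wells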
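After a 2 h attachment period, IDH1KD HT-1080 cells took pin-transferred compound for 48 h at 37 °C; ATP-based luminescence after 10 min room-temperature reagent incubation reported viability.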
HepG2 tox = counter-screen for TGF-b inhibitors: cytotoxicity in HepG2 cells. HepG2 CAGA-GFP viability, ATP luminescence, 18 h. Potency, µM (doses to about 46.1 µM), for inactives: at the top dose activity change, negative = cytotoxicity, most hits filed as cytotoxic. 410,000 compounds, 0.76% hits. AID 588856
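CellTiter-Glo luminescence gave cytotoxicity after 18 hours at 37 degrees C. The cells were HepG2 CAGA-GFP in 1% FBS DMEM, stimulated with 500 pg/mL TGF-beta after compound addition. %Activity was normalised to no-cell wells (complete cell-killing) and DMSO (no toxicity), and curves were fitted and classified.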
HT1080-NT tox = kills 2HG-producing HT-1080-NT fibrosarcoma cells; 360,000 compounds, 1.6% hits; AID 686970; Potency, µM (doses to about 46.1 µM), for the others: at the highest dose activity, negative = less viability, actives largely listed as cytotoxic; HT-1080-NT fibrosarcoma viability, CellTiter-Glo ATP luminescence, 48 h;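 further: NT is the 2HG producing partner of a matched IDH1 knockdown line; 0% = DMSO-treated cells and -100% = media-only wells without cells; nearly all actives have a fitted effect of over 55% in size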
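750 cells/well, RPMI + 5% FBS; 2 h settle, compound pin-transfer, 48 h at 37 degrees C. CellTiter-Glo 10 min RT, luminescence. Normalized to DMSO and media-only wells.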
TGFb SMAD3 inh = inhibitors of TGF-b signaling; HepG2 CAGA-GFP TGF-b/SMAD3 reporter, GFP fluorescence, 18 h; TGF-beta stimulated, 500 pg/mL final; Potency, µM (highest dose often 46.1 µM), without a hit: at the highest dose activity, negative = inhibition, most hits filed as inhibitors; 410,000 compounds, 1.2% hits; AID 588855; further: on the % scale 0 is the no-effect control and ±100 the full control effect; nearly all actives have a fitted effect of over 65% in size
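GFP signal (ex488/em500-530) from TGF-beta-stimulated HEPG2 CAGA-GFP cells, 500 pg/mL final, 18 h at 37 degrees C in DMEM plus 1% FBS, normalized to unstimulated and DMSO-stimulated controls.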
DT40 TDP1 CPT = growth inhibition of DT40 Tdp1-/-;hTDP1 cells with camptothecin (screen for TDP1 inhibitors); Potency, µM (highest dose often 46.2 µM), for the others: at the highest dose activity change, negative = growth inhibition, most hits filed as inhibitors; 420,000 compounds, 12% hits; chicken DT40 Tdp1-/-;hTDP1 cells + 20 nM CPT, ATP luminescence, 48 h; further: on the % scale 0 is the no-effect control and ±100 the full control effect; nearly all actives have a fitted effect of over 55% in size
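Chicken DT40 Tdp1-/- cells complemented with human TDP1, 400 cells/well, exposed to compounds plus 20 nM camptothecin for at least 48 h at 37 C; viability read as ATP content by CellTiter-Glo luminescence.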
Active calls of the source: *; ? = inconclusive; / = no result shown; [ ] = remark or other dose. The call rests on the fitted dose curve; in most records, active means well fitted curve in the direction sought with a large enough effect; inconclusive means small, poorly fitted or top-dose-only effect, or another doubt; inactive means no such curve, though single readings can be large; an effect the other way counts as inactive or inconclusive. Potency means the concentration at half of the fitted maximal effect.

SMILES	DT40 TDP1 no CPT	HT1080 IDH1KD tx	HepG2 tox	HT1080-NT tox	TGFb SMAD3 inh	DT40 TDP1 CPT
COCCNC(=O)c1ccc2c(c1)C(=O)c1ccccc1-2	-20%	0%	-6%	1%	-9%	15%
N#Cc1cccc(C#N)c1Oc1ccc(S(=O)(=O)Nc2ccc(Cl)cc2)cc1	16µM*	-5%	-12%	-5%	?	-62%
CCOC(=O)c1c(C)[nH]c(C)c1C(=O)CSc1nc2ccccc2n1CCC#N	-30%	-13%	-19%	-8%	-11%	4%
Cc1ccc(S(=O)(=O)N2CCN(C(=O)C3CSC4(C)CCC(=O)N34)CC2)cc1C (stereo not drawn)	?	4%	9%	-1%	1%	-19%
Cc1ccc(C)c(Cn2c3ccccc3c3cnn(CC(=O)NCCCN4CCOCC4)c(=O)c32)c1	?	?	-27%	?	?	?
COc1ccccc1-c1cc(C(=O)N/N=C/c2ccc(C)o2)c2ccccc2n1	?	?	-17%	-11%	1%	?
O=C(Nc1ccc(Cl)c(Cl)c1)OCCNC(=O)c1ccncc1	23µM*	-22%	5%	-21%	-22%	?
COc1ccc(OC)c(NC(=O)CSC2=Nc3ccccc3C3=NC(CCC(=O)NC4CCCCC4)C(=O)N23)c1 (stereo not drawn)	-27%	/	-4%	/	1%	0%
CN(Cc1ccc2c(c1)CN(C(=O)c1cccc(N(C)C)c1)CCO2)Cc1cc(C2CC2)n[nH]1	23µM*	/	/	/	/	1%[9.04 µM]
CSc1ccc(CN2CCN(Cc3ccc([N+](=O)[O-])cc3)CC2)cc1	21µM*	-29%	-2%	?	0%	?
Cc1ccccc1C=Nc1ccccc1C(N)=O	4.6µM*	16µM*	4%	16µM*	?	5.2µM*
Cc1nn(CC(=O)NCCCN2CCC(Cc3ccccc3)CC2)c(=O)c2cc(-c3ccccc3)nn12	18µM*	-3%	-18%	-8%	0%	18µM*
Cc1ccc2cc3cc(C(=O)N(CC(=O)NC4CCCC4)c4cccc(C)c4C)sc3nc2c1	18µM*	12%	-1%	2%	-10%	23µM*
COc1cc(OC)cc(-c2nnc(SCc3cccnc3)o2)c1	-25%	18%	-56%	11%	0%	26µM*
CCCN1C2CCCC1CC(NC(=O)c1ccccc1OC)C2 (stereo not drawn)	3%	21%	-18%	1%	-16%	-3%
COCCCNCCCOc1ccc(Cl)cc1Br	?	-26%	-36%	?	1%	26µM*
O=C(N/N=C/c1ccc([N+](=O)[O-])o1)c1cc(-c2ccc(-c3ccccc3)cc2)nc2ccccc12	0.46µM*	?	-8%	?	-14%	4.1µM*
O=C(NC(=S)Nc1nc2c(s1)CCCC2)c1ccccc1	29µM*	0%	-16%	1%	-2%	?
O=S(=O)(NCc1ccc(F)cc1)c1ccc2[nH]c3c(c2c1)CCCC3	16µM*	/	-103%	/	18µM*	?
O=[N+]([O-])c1ccc(CN2CCN(c3ncccn3)CC2)cc1	-6%	0%	-23%	-3%	-9%	-16%
COc1cc(NC(=O)c2ccc(C)cc2)c(OC)cc1NC(=O)CN1CCOCC1	16µM*	13%	2%	7%	0%	?
CCOc1ccc(-c2nnc(SCC(=O)Nc3cc(F)ccc3F)o2)cc1	?	/	-56%	/	33%	?
Cc1ccc(C2(C)NC(=O)N(CC(=O)Nc3ccc(-c4nc5ccc(C)cc5s4)cc3)C2=O)cc1 (stereo not drawn)	10µM*	?	-20%	-14%	-29%	?
CCN(CC)CCCNC(=S)N(CCO)Cc1cc2cc3c(cc2[nH]c1=O)OCCO3	1%	-6%	-6%	-8%	0%	-15%
CCN(CC)S(=O)(=O)c1ccc(NC(=O)[C@H](CSCc2ccccc2)N2Cc3ccccc3C2=O)cc1	?	-6%	-18%	5%	21%	21µM*
SMILES	DT40 TDP1 no CPT	HT1080 IDH1KD tx	HepG2 tox	HT1080-NT tox	TGFb SMAD3 inh	DT40 TDP1 CPT
c1cc2c(c(NCc3ccncc3)c1)CCCC2	12µM*	-11%	-11%	-6%	-19%	12µM*
CC(C)(C)c1cc(C(F)(F)F)nc(SCCCNC(=O)c2ccco2)n1	21µM*	4%[9.24 µM]	4%	-2%	0%	23µM*
COC(=O)c1ccccc1NC(=O)CN(C)S(=O)(=O)c1ccc(OC)cc1	?	6%	-1%	9%	-14%	?
CCCCOC(=O)c1c(C)oc2ccc(NS(=O)(=O)c3ccc(F)cc3C)cc12	?	/	-106%	/	14µM*	?
CNC(=S)Nc1cc(C)ccc1OC(F)F	-30%	24%	-8%	4%	14%	-14%
CCc1ccccc1NC(=O)C1CCCN(c2ncnc3onc(-c4ccc(F)cc4)c23)C1 (stereo not drawn)	?	?	-5%	0%	-1%	?
COc1ccc(CCC(=O)NCc2nc3cccnc3n2Cc2cccc(OC)c2)cc1	?	/	-30%	/	-10%	?
COc1ccc(-c2cc(C(F)(F)F)nc(NCc3ccccc3)n2)cc1OC	21µM*	/	-28%	/	-20%	?
CNCC(=O)N[C@@H](CCCN=C(N)N)C(=O)N[C@H](C(=O)N[C@@H](Cc1ccc(O)cc1)C(=O)N[C@H](C(=O)N[C@@H](Cc1cnc[nH]1)C(=O)N1CCC[C@H]1C(=O)N[C@@H](C)C(=O)O)C(C)C)C(C)C	7%	/	/	/	/	-10%
Cc1cc(C)cc(NC(=O)C(=O)NCCc2sc(-c3cccc(F)c3)nc2C)c1	-3%	/	-1%	/	-1%	3%
Cc1cccc(C)c1NC(=O)CNC(=O)c1ccc2ccccc2n1	-2%	-3%	-1%	-9%	17%	-15%
O=c1cc(-c2ccc(Cl)cc2)[nH]c2ccccc12	6.5µM*	-10%	-29%	-9%	-3%	4.1µM*
Cn1c(=O)c2c(nc(NCCCN3CCOCC3)n2Cc2ccc(Cl)cc2)n(C)c1=O	-22%	-14%	-24%	2%	-2%	-1%
COc1ccc(CC(=O)NNC(=O)c2ccco2)cc1	11%	10%	5%	2%	9%	-1%

Source: PubChem BioAssay
